Data on 99 compounds can be found in PubChem BioAssay AID651820 (National Center for Advancing Translational Sciences (NCATS), 2012).

The campaign covered roughly 340,000 compounds. About 12,000 (3.5%) were called active. A call without a number means that no potency is given here. Roughly 18% stayed inconclusive and do not appear here. Calls come from the whole dose curve; as a rule, active = well fitted inhibition curve with a large enough effect; inconclusive = small, poorly fitted or top-dose-only effect, or another doubt; inactive = no such curve, though single readings can be large or run the other way. For the sample, actives were picked, then their nearest neighbours and some compounds at random.
Potency is the fitted concentration of half-maximal effect.

The assay can be described thus: qHTS Assay for Inhibitors of Hepatitis C Virus (HCV). Conditions: Huh7.5.1 HCVcc-Cre infection, luciferase reporter, 44 h; series mostly up to 41.8 µM. In a few lines: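 Cells seeded at 1,000/well and cultured 4 h, then compounds added followed by HCVcc-Cre virus (~0.5 moi). After 44 h further culture, luciferase substrate was added, plates held 15 min at room temperature, and luminescence read for 15 sec.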
In general terms: In qHTS, concentration-response curves come from the screen itself.
As to `Cc1ccc(-c2nc(CS(=O)CC(=O)NC3CCCC3)c(C)o2)cc1` (centres undefined), the Potency entry was “inactive”.

Regarding `COc1cc(C(=O)NCC(=O)NCCSc2ccc(Br)cc2)cc(OC)c1OC`, the Potency result was “inactive”.

Turning to `COc1ccc(CCN2CC(C(=O)OCC(=O)NCc3ccccc3Cl)CC2=O)cc1OC` (centres undefined), the Potency entry is “inactive”.

For the compound `COc1ccccc1CCNC(=O)C(=O)NCCC1CCCCN1S(=O)(=O)c1cccs1` (centres undefined), the Potency is 35.5 µM (active).

For `O=C1[C@@H](c2ccccc2)[C@@H](c2ccccc2)N1c1cccnc1`, the Potency is 5.01 µM (active).

`CN(C)CCCNC(=O)/C=C/c1ccc(OCc2c(F)cccc2Cl)cc1`: the Potency was 2.82 µM (active).

Consider `Cc1ccc2nc(/C(C#N)=C\c3ccc(OC(=O)c4cccs4)cc3)[nH]c2c1`, for which the Potency was 1.78 µM (active).

In the case of `Cc1oc2c(F)c(F)c(F)c(F)c2c1S(=O)(=O)Nc1cccc(C(F)(F)F)c1`, the Potency was 4.47 µM (active).

Take `O=C1NCC(c2ccccc2)(c2ccccc2)C(=O)N1`: the Potency entry is “inactive”.

For the compound `COc1ccc(S(=O)(=O)NC(C)C)cc1C(=O)NC1CCCCC1`, the Potency result is “inactive”.

In the case of `CC(=O)Nc1ccc(NC(=O)CSc2nnc(C3CC3)n2-c2ccccc2)cc1`, the Potency result was “inactive”.

With `COc1ccc(NC(=O)Nc2ccc3c(c2)C(=O)N([C@H](C)CO)C[C@H](C)[C@@H](CN(C)C(=O)Nc2ccc4c(c2)OCO4)O3)cc1`, the Potency result was “inactive”.

Turning to `COc1ccc(OC)c(S(=O)(=O)Nc2ccccc2F)c1`, the Potency result is “inactive”.

In the case of `O=C(O)CCc1cccnc1`, the Potency was 0.891 µM (active).

With `CC(=O)c1cccc(NC(=O)c2ccncc2)c1`, the Potency result was “inactive”.

On to `COc1ccccc1-n1cnc2cc(C(=O)NCC3CCCO3)ccc21` (centres undefined), for which the Potency result is “inactive”.

In the case of `O=C(Cc1ccccc1)n1nc(-c2ccccc2)nc1NCc1ccco1`, the Potency result was “inactive”.

In the case of `COc1ccc2c(c1)C(=O)Nc1cc(Cl)ccc1N2`, the Potency entry is “inactive”.

As for `COc1ccccc1C(c1nnnn1C(C)(C)C)N1CCN(Cc2ccccc2)CC1` (centres undefined), the Potency result is “inactive”.

Take `CCOc1ccc(C(=O)CCC(=O)Nc2ccncc2)cc1`: the Potency result was “inactive”.

Take `CC1=CC(C)(C)Nc2ccc(OC(=O)CN3C(=O)C4CCCCC4C3=O)cc21` (centres undefined): the Potency was 11.2 µM (active).

Regarding `O=C(Nc1ccon1)c1cccc(Cl)c1`, the Potency result is “inactive”.

Take `CN=C(Nc1cccc(S(=O)(=O)N2CCOCC2)c1)c1ccccc1`: the Potency result was “inactive”.

`CCN(CC(=O)Nc1c(F)cccc1F)C(=O)Cc1cccs1`: the Potency entry was “inactive”.

On to `O=C(COC(=O)c1ccccn1)NNC(=O)c1ccc([N+](=O)[O-])cc1`, for which the Potency result is “inactive”.

Turning to `CC12CCCCC1=CC(=O)CC2` (centres undefined), the Potency result was “inactive”.

As to `NC(=O)NC(=O)CSc1nc2cc([N+](=O)[O-])ccc2n1-c1cccc(C(F)(F)F)c1`, the Potency is 10 µM (active).

In the case of `Cc1ccc(S(=O)(=O)N2CCC(C(=O)OCC(=O)N(C)c3ccccc3)CC2)cc1C`, the Potency entry is “inactive”.

Take `COC(=O)Cc1ccc(OC(=O)C2CCN(S(=O)(=O)c3ccc(OC)c(OC)c3)CC2)cc1`: the Potency entry was “inactive”.

Regarding `Cc1ccccc1Nc1nnc(C)c(=O)[nH]1`, the Potency result was “inactive”.

On to `COc1ccc(C(=O)C[n+]2ccc(C)cc2)cc1`, for which the Potency result was “inactive”.

`Cc1nnc(N/N=C/c2cccs2)[nH]c1=O`: the Potency result is “inactive”.

With `CCOC(=O)c1c(C)[nH]c(C)c1S(=O)(=O)N(C)CC(=O)Nc1ccccc1C`, the Potency result was “inactive”.

As for `c1ccc(-c2nnc(N3CCOCC3)c3ccccc23)cc1`, the Potency entry was “inactive”.

`O=C(CN1CCc2cc3c(cc2C1)OCCCO3)Nc1ccccc1`: the Potency was 11.2 µM (active).

For the compound `COc1ccc(CCNC(=O)C2CCCN(Cc3nc(-c4cccc(Cl)c4)oc3C)C2)cc1OC` (centres undefined), the Potency is 10 µM (active).

Regarding `CN1CCc2ccccc2C1Cc1ccccc1NC(=O)c1sc2ccccc2c1Cl` (centres undefined), the Potency was 14.1 µM (active).

As for `O=C(NCc1ccccc1Cl)C1CCCO1` (centres undefined), the Potency result was “inactive”.

For `O=[N+]([O-])c1ccc(N=NNc2ccc([N+](=O)[O-])cc2)cc1`, the Potency entry is “inactive”.

Turning to `O=C1C=CN2CCCC2CC1` (centres undefined), the Potency entry is “inactive”.

Turning to `CCC1CCCCN1CCCNC(=O)C1CCC(Cn2c(=O)[nH]c3ccccc3c2=O)CC1` (centres undefined), the Potency result is “inactive”.

In the case of `CCOc1ccc(NC(=O)COc2ccc(C(=O)NC3CCCc4ccccc43)cc2OC)cc1` (centres undefined), the Potency entry was “inactive”.

With `Nc1nc(NCCCN2CCOCC2)nc(Nc2ccccc2)c1[N+](=O)[O-]`, the Potency result was “inactive”.

For `CN(Cc1cccs1)C(=O)CN1C(=O)c2ccccc2S1(=O)=O`, the Potency entry was “inactive”.

Turning to `O=C(CN1C(=O)NC2(CCCCCCC2)C1=O)NCc1ccc(F)cc1`, the Potency result was “inactive”.

Turning to `CN1C(=O)[C@H]2[C@@H](/C=C/c3ccccc3)N3C(=O)CN(Cc4ccc(-c5ccccc5)cc4)C(=O)[C@@]3(C)[C@H]2C1=O`, the Potency entry is “inactive”.

For the compound `O=C(Nc1ccc(N2CCN(C(=O)c3cccs3)CC2)cc1)c1cccnc1Cl`, the Potency entry is “inactive”.

For the compound `O=C(CCc1ccc(S(=O)(=O)N2CCOCC2)cc1)OCC(=O)c1ccc(Br)cc1`, the Potency entry is “inactive”.

With `COC(=O)c1c(NC(=O)CCN2CCOCC2)sc2c1CCCC2`, the Potency entry was “inactive”.

Turning to `CCn1c(SCC(=O)Nc2ccc(Br)cc2)nc2sc3c(c2c1=O)CCN(C)C3`, the Potency is 4.47 µM (active).

In the case of `COc1ccc(CCNC(=O)COC(=O)c2cc(=O)c3ccccc3o2)cc1`, the Potency result is “inactive”.

As to `CC(=O)Nc1ccc(NC(=O)C2CCCN(S(=O)(=O)c3ccc(Cl)cc3)C2)cc1` (centres undefined), the Potency entry was “inactive”.

Regarding `COC(=O)c1c(NC(=O)CCCC(=O)O)sc2c1CCCCC2`, the Potency entry was “inactive”.

Turning to `COc1ccc(Sc2nc(-c3ccccc3)ncc2OC)cc1`, the Potency result is “inactive”.

On to `CC(=O)c1c(C)oc2ccc(NS(=O)(=O)c3ccc(C(=O)O)cc3)cc12`, for which the Potency entry is “inactive”.

Consider `COc1cc(OC)cc(C(=O)NNC(=O)CNC(=O)c2ccc(Br)o2)c1`, for which the Potency entry is “inactive”.

On to `CC(=O)N1CCc2c(sc(NC(=O)CCS(=O)(=O)c3ccc(C)cc3)c2C(N)=O)C1`, for which the Potency entry is “inactive”.

On to `O=C(CC1SC(N2CCCC2)=NC1=O)Nc1ccc(C(=O)NCCc2ccc(F)cc2)cc1` (centres undefined), for which the Potency result was “inactive”.

On to `O=C(CNC(=O)c1ccc(F)cc1)c1ccccc1`, for which the Potency entry was “inactive”.

Consider `COc1ccc(Cc2nc(-c3ccccn3)no2)cc1OC`, for which the Potency result was “inactive”.

`O=C(c1ccccc1)c1ccc(C(=O)N2CCN(c3ccccc3)CC2)cc1`: the Potency result is “inactive”.

As for `COc1ccc(C)cc1NC(=O)NCc1ccccn1`, the Potency entry was “inactive”.

Consider `CCc1nc(NCCO)c(C#N)c2c1CCCC2`, for which the Potency result is “inactive”.

For `N#Cc1ccc(C(=O)Nc2nc(-c3cccs3)c(C(=O)C(F)(F)F)s2)cc1`, the Potency was 11.2 µM (active).

Regarding `COc1cc(C=NNC(=O)c2cccnc2)ccc1OC(=O)c1ccccc1F`, the Potency entry is “inactive”.

On to `N#Cc1ccc(C2=CC(=O)C[C@H](c3ccc(Cl)cc3)C2)cc1`, for which the Potency result is “inactive”.

Turning to `CC(Cc1ccccc1)NCCC(c1ccccc1)c1ccccc1` (centres undefined), the Potency was 10 µM (active).

As to `O=S(=O)(NC1CCCCC1)c1ccc(F)c2ccccc12`, the Potency was 35.5 µM (active).

`Cc1ccc(C(=O)NNC(=O)OC(C)(C)C)c(Cl)c1`: the Potency result is “inactive”.

`O=C(NC1CCCC1)C1CCN(C(=O)Nc2cccc(Cl)c2)CC1`: the Potency result is “inactive”.

Regarding `CSc1ncnc2sc(C)c(C)c12`, the Potency result was “inactive”.

With `COC(=O)c1sc2ncccc2c1OCc1ccc(Cl)cc1Cl`, the Potency result is “inactive”.

As to `O=C(N[C@@H](Cc1ccccc1)C(=O)OCc1ccccc1)c1nc[nH]c1C(=O)NC1CCNCC1`, the Potency entry was “inactive”.

`COc1cc(-n2c(=S)[nH]c3ccc(C)cc3c2=O)c(Cl)cc1Cl`: the Potency was 10 µM (active).

For `CC(C)Sc1nc(N)nc2c1ncn2C1OC(CO)C(O)C1O` (centres undefined), the Potency result was “inactive”.

As to `CCCCNC(=O)N(O)C1N(/N=C/c2ccc(N(C)C)cc2)C(=S)SC1(C)C` (centres undefined), the Potency entry was “inactive”.

As to `CC(=O)N1CCCc2cc(S(=O)(=O)N3CCCC(C(=O)NCc4ccc(Cl)cc4)C3)ccc21` (centres undefined), the Potency was 14.1 µM (active).

In the case of `CCCN(C(=O)CSc1nnc(N)s1)c1c(N)n(Cc2ccccc2)c(=O)[nH]c1=O`, the Potency result is “inactive”.

As for `CN(C)S(=O)(=O)c1ccc(C(=O)NCC(C)(C)N2CCOCC2)cc1`, the Potency result was “inactive”.

As to `C=CCc1ccc(OCC(O)CN2CCN(Cc3ccccc3)CC2)c(OC)c1` (centres undefined), the Potency entry was “inactive”.

On to `CCCCn1c(SCC(=O)NCCc2ccc(OC)c(OC)c2)nc2c1c(=O)n(C)c(=O)n2C`, for which the Potency result was “inactive”.

In the case of `CC(C)NC(=O)Nc1cccc2c1O[C@@H](CN(C)S(=O)(=O)c1ccc(F)cc1)[C@@H](C)CN([C@H](C)CO)C2=O`, the Potency result was “inactive”.

On to `CC[C@@H](C)[C@@H]1CN([C@@H](C)CN2CCC[C@H]2CN2C(N)=NC[C@H]2C(C)C)C(=N)N1CCc1ccc(Cl)c(Cl)c1`, for which the Potency result was “inactive”.

As for `Cc1cc(Nc2ccc(N3CCOCC3)cc2)c2cccc(C)c2n1`, the Potency result was “inactive”.

On to `COc1cccc(Oc2ccc(N)cc2)c1`, for which the Potency result was “inactive”.

Turning to `COc1cc(OC)c(OC)cc1/C=N/Nc1ncnc2c1[nH]c1ccc(C)cc12`, the Potency entry was “inactive”.

`COc1cc(OC)cc(C(=O)NNC(=O)Cc2cccs2)c1`: the Potency entry was “inactive”.

Consider `CN(C)C(=O)CCc1ccc2c3c([nH]c2c1)[C@]1(CCc2ccccc2)[C@@H](C(=O)N2CCCCC2)C[C@H](CC(=O)NCCC2=CCCCC2)C(=O)N1CC3`, for which the Potency result was “inactive”.

For `COc1ccc(C(=O)NCC2CCCN2S(=O)(=O)c2cccs2)cc1OC` (centres undefined), the Potency entry was “inactive”.

As to `CC1CCCN(C(=O)c2cc(-c3ccco3)nc3ccccc23)C1` (centres undefined), the Potency entry is “inactive”.

Take `CCCS(=O)(=O)N1CCCC(C(=O)N2CCN(c3ccccc3)CC2)C1` (centres undefined): the Potency result was “inactive”.

For the compound `C=C(C)CNC(=O)c1ccc(OC2CCN(C(=O)COC)CC2)cc1`, the Potency entry was “inactive”.

Take `CCn1c(COc2ccccc2)nnc1SCC(=O)Nc1ccc2c(c1)OCCO2`: the Potency entry is “inactive”.

`CCOc1ncccc1C(=O)Nc1ccc(S(=O)(=O)Nc2nc(C)cc(C)n2)cc1`: the Potency result is “inactive”.

As to `CN(CCNC(=O)c1cc2c(-c3ccccc3F)nn(C)c2s1)C1CCCCC1`, the Potency was 12.6 µM (active).

For `O=C(Nc1cc(S(=O)(=O)N2CCCCC2)ccc1Cl)C1COc2ccccc2O1` (centres undefined), the Potency is 11.2 µM (active).

As to `O=C(c1cccnc1)N(Cc1ccccc1)C(=O)c1cccnc1`, the Potency entry was “inactive”.

With `CNC[C@H](CC1CCCCC1)NC[C@H](NCCC1CCCC1)[C@H](C)O`, the Potency was 11.2 µM (active).

Take `CCN(CC)c1ccc(C(=O)N/N=C/c2ccc(N3CCOCC3)cc2)cc1`: the Potency result was “inactive”.
